From PubChem BioAssay
The list is not random: actives were taken first. Their share in the collection is about 6.5%.
HepG2 viability = kills HepG2 cells in TGF-b inhibitor counter-screen. AID 588856. Potency, µM (series often up to 46.1 µM), actives largely listed as cytotoxic. hit rate 0.76% among 410,000. HepG2 CAGA-GFP viability, ATP luminescence, 18 h
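HepG2 CAGA-GFP cells (1000/well, DMEM with 1% FBS) received compound, then TGF-beta at 500 pg/mL final, and were incubated 18 hours at 37 degrees C. Viability was read by CellTiter-Glo luminescence. Media-only wells were set as complete cell-killing and DMSO as no toxicity.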
Giardia killer = kills Giardia lamblia; Giardia lamblia trophozoite viability; activity change, % at 7.66 µM, hits read low; hit rate 0.15% among 340,000; in the data active = activity change below about -80%; inconclusive = between about -30% and that limit;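 note: parasites exposed to compound for two days anaerobically before the ATP read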
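Viability, read as ATP luminescence: trophozoites at 100 cells/well, compound added, 48 hrs anaerobic at 37 deg C, then 15-30 min room-temperature development before reading.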
HT1080NT lethal = kills 2HG-producing HT-1080-NT fibrosarcoma cells; hit rate 1.6% among 360,000; Potency, µM (series often up to 46.1 µM), hits mostly cytotoxic; HT-1080-NT fibrosarcoma viability, CellTiter-Glo ATP luminescence, 48 h;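 note: NT is the 2HG producing partner of a matched IDH1 knockdown line; nearly all actives have a fitted effect of over 55% in size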
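A 48-hour cytotoxicity screen used HT-1080-NT cells plated 2 hours before compound delivery. ATP-based CellTiter-Glo luminescence measured viability, normalized to DMSO and no-cell controls.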
IL-1B inflam inh = inflammasome signaling inhibition, IL-1 beta readout; activity change, % at 57.5 µM; THP-1 LPS/ATP IL-1B secretion, AlphaLISA, 16 h; stronger effect = lower value; hit rate 4.7% among 360,000; in the data active = activity change below about -50%; inconclusive = mostly about -30% to -49%
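Secreted IL-1B measured by AlphaLISA bead assay after 16 h compound exposure of THP-1 cells; compounds (final up to 57.5 uM) added 1 h before LPS (250 ng/mL) and ATP (1.25 mM) stimulation; lower signal means less secretion.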
TGFb SMAD3 inh = inhibitors of TGF-b signaling | HepG2 CAGA-GFP TGF-b/SMAD3 reporter, GFP fluorescence, 18 h; TGF-beta stimulated, 500 pg/mL final | Potency, µM (doses to about 46.1 µM), usual class: inhibitors | hit rate 1.2% among 410,000 | AID 588855; note: nearly all actives have a fitted effect of over 65% in size
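Inhibition of TGF-beta-driven CAGA-GFP reporter expression in HEPG2 cells is measured by cellular GFP fluorescence after 18 h stimulation with 500 pg/mL recombinant TGF-beta in 1% FBS medium at 37 degrees C.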
HT1080 IDH1KD tx = kills HT-1080 cells with IDH1 knockdown. HT-1080 IDH1 knockdown viability, ATP luminescence, 48 h. Potency, µM (series often up to 46.1 µM), usual class: cytotoxic. hit rate 2% among 360,000. AID 686971
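After a 2 h attachment period, IDH1KD HT-1080 cells took pin-transferred compound for 48 h at 37 °C; ATP-based luminescence after 10 min room-temperature reagent incubation reported viability.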
Large screens that a line does not name were inactive. Unless noted, calls come from the whole dose curve; as a rule, active = well fitted curve in the direction sought with a large enough effect; inconclusive = small, poorly fitted or top-dose-only effect, or another doubt; inactive = no such curve, though single readings can be large; an effect the other way counts as inactive or inconclusive.

Cc1cc(C)nc(SCCC(=O)Nc2ccccc2)n1	none
CN1CCN(c2ccccc2NC(=O)c2ccc(N3CCCC3)c([N+](=O)[O-])c2)CC1	HT1080NT lethal 13µM, IL-1B inflam inh -78, HT1080 IDH1KD tx inconclusive
Cc1ccccc1NC(=S)N/N=C/c1ccc(O)cc1O	HT1080NT lethal inconclusive, HT1080 IDH1KD tx 10µM
Cc1ccc(S(=O)(=O)N2CCN(C(=O)Cc3c(F)cccc3Cl)CC2)cc1	none
COCCNC(=O)C1(C)CCCN(CCOc2ccc(Cl)cc2)C1 (stereo unspecified)	none (no result: Giardia killer)
Oc1cccc(C=NNc2ccccn2)c1	IL-1B inflam inh -87, TGFb SMAD3 inh inconclusive
CCCCn1cnc2c(oc3nc4c(cc32)CCCC4)c1=O	IL-1B inflam inh -60
COc1ccccc1C(=O)N1CCN(c2cccc(C(F)(F)F)c2)CC1	HT1080NT lethal 15µM, HT1080 IDH1KD tx 9.2µM
CC(C)(C)NC(=O)C(c1ccc(F)cc1)N(Cc1ccco1)C(=O)c1csnn1 (stereo unspecified)	none
CCN(CC)CCNC(=O)NC(=O)c1ccc(Cl)cc1	none
O=C(CC1OC(=O)c2ccccc21)Nc1ccc(Cl)c(S(=O)(=O)N2CCCCC2)c1 (stereo unspecified)	HepG2 viability 8.9µM
O=C(CC(c1ccccc1)c1ccccc1O)NCc1ccccc1Cl (stereo unspecified)	IL-1B inflam inh inconclusive
CCC(=O)N1CCN(c2ccc(NC(=O)c3ccc(N4CCOCC4)c([N+](=O)[O-])c3)cc2)CC1	none
Cc1c(C(=O)N2CCCCC2)oc2ccccc12	none
O=C(CSc1nc2c([nH]c3ccccc32)c(=O)n1-c1ccccc1F)Nc1cccc(Cl)c1	TGFb SMAD3 inh inconclusive (no result: Giardia killer, HT1080NT lethal, IL-1B inflam inh, HT1080 IDH1KD tx)
CC(C)Cc1ccc(C(C)C(N)=NCCc2ccccc2)cc1 (stereo unspecified)	HepG2 viability 17.8µM, HT1080NT lethal 16.4µM, IL-1B inflam inh -91.0, TGFb SMAD3 inh inconclusive, HT1080 IDH1KD tx 18.4µM
CCCCCCSc1ccc([C@@H]2[C@H]3C(=O)N(C)C(=O)[C@H]3[C@]3(C(=O)OC)CCCCN23)cc1OC	none
O=S(=O)(c1ccc(Br)c2nsnc12)N1CCOCC1	IL-1B inflam inh -53.7, TGFb SMAD3 inh inconclusive
O=C1NC(c2ccc(Br)cc2)=N/C1=C/c1ccco1	none
CNC(=O)[C@H]1O[C@@H](n2cnc3c(NCc4cccc(I)c4)ncnc32)[C@H](O)[C@@H]1O	none
COc1ccccc1C(CCN(Cc1cccs1)C(C)=O)c1ccco1 (stereo unspecified)	IL-1B inflam inh -98
CCOc1cc2[nH]c(=S)n(Cc3ccc(C(=O)NCC(OC)OC)cc3)c(=O)c2cc1OCC	none
C=CCOc1ccc(/C=C2/C(=O)ON=C2C)cc1OC	HT1080NT lethal inconclusive, IL-1B inflam inh -97
O=C(Nc1ccc(Nc2ccccc2)cc1)c1c(Cl)cccc1Cl	IL-1B inflam inh -87, HT1080 IDH1KD tx inconclusive
CCN(CC)CCN(C(=O)CCS(=O)(=O)c1ccccc1)c1nc2cc(C)cc(C)c2s1	HepG2 viability 18µM, HT1080NT lethal inconclusive, IL-1B inflam inh -102, TGFb SMAD3 inh 16µM, HT1080 IDH1KD tx inconclusive
C=CCNC(=S)NNc1nc(N2CCCC2)nc(N2CCCC2)n1	Giardia killer inconclusive
COCCN1C(=O)N[C@@H](CCc2ccccc2)[C@@H](C(=O)OC)[C@H]1C	TGFb SMAD3 inh inconclusive
COCCCn1c(SCc2ccc(OC)cc2)nc2cc(OC)c(OC)cc2c1=N	none
O=C(/C=C/c1ccco1)NC(=S)Nc1cc(-c2nc3ccccc3s2)ccc1Cl	HT1080NT lethal inconclusive, HT1080 IDH1KD tx inconclusive
C=CCOc1cccc(/C=C2\C(=O)N(Cc3ccc(C)cc3)C(C)=C2C(=O)OC)c1	IL-1B inflam inh -91, TGFb SMAD3 inh inconclusive
NC(N)=Nc1ccc(/C=C2\C=Cc3ccccc32)cc1	TGFb SMAD3 inh 16µM (no result: Giardia killer, HT1080NT lethal, IL-1B inflam inh, HT1080 IDH1KD tx)
COc1ccc(Cl)cc1NC(=O)CN(C)C(=O)CCC(=O)c1cc(C)sc1C	IL-1B inflam inh -53
O=C(NCc1ccco1)c1ccc(COc2ccc(Cl)cc2)cc1	none
CN1CCN(C(=O)C2=C[C@@H](c3ccc(C(F)(F)F)cc3)C[C@@H](OCc3ccc(CO)cc3)O2)CC1	none
